From PubChem BioAssay
Active and inactive are the calls of the source.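 The calls were made as follows: active = inhibition above the hit cutoff set in the earlier primary screen (cut at about 27% in these data); inactive = the rest.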

target: Protein phosphatase methylesterase 1 (Homo sapiens) (UniProt Q9Y570); test: human PME-1 methylesterase inhibition confirmation – biochemical, fluorescence polarization, FP-Rh probe, triplicate (AID 2171); settings: recombinant PME-1, FP-Rh probe fluorescence polarization; at 5.9 µM; stronger effect = higher value;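 also: 0% = enzyme with DMSO and 100% = wells lacking PME-1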
Sequence (Q9Y570 whole entry, looked up): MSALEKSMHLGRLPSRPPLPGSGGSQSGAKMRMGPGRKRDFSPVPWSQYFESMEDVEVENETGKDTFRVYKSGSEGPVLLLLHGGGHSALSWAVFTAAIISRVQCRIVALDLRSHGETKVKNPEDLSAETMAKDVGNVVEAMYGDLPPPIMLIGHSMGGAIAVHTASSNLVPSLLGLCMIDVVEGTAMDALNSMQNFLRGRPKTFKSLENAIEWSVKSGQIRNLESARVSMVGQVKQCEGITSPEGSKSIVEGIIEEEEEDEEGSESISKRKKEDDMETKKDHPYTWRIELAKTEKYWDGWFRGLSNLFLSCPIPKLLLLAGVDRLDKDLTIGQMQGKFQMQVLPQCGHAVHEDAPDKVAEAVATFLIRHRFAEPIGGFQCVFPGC

| SMILES | inhibition |
| --- | --- |
| Fc1ccc2nc(Nc3nc4cc5c(cc4s3)OCCO5)sc2c1 | 77.5% (active) |
| Oc1ccccc1C1Nc2cccc3cccc(c23)N1 | 24.4% (inactive) |
| O=C1/C(=C/Nc2ccc3c(c2)OCO3)CCc2ccccc21 | 19.5% (inactive) |
| Cn1c2ccccc2c2cc(/C=N/NC(=O)c3cc(O)ccc3O)ccc21 | 40.5% (active) |
| N#C/C(=C(\O)c1cc(Cl)sc1Cl)c1nc2ccccc2[nH]1 | 21.8% (inactive) |
| Oc1ccc(-c2cnc(-c3ccc(O)cc3)nc2)cc1 | 16.1% (inactive) |
| Oc1ccc(/C=C/c2ccc3cccc(O)c3n2)cc1Br | 23.9% (inactive) |
| Cc1[nH]c(N=Nc2ccccc2)nc1N=Nc1ccccc1 | 55.2% (active) |
| O=C(c1sc2ccccc2c1Cl)N1CCN(c2ncccn2)CC1 | 24.4% (inactive) |
| CCNc1c2c3c(cccc3n(C)c1=O)C(=O)c1ccccc1-2 | 80.2% (active) |
| CC1(C)CC(=O)C2=C(C1)N(CCN1CCOCC1)C1=C(C(=O)CC(C)(C)C1)C2c1cccc(F)c1 | 25.2% (inactive) |
| O=C(CSc1c(F)c(F)cc(F)c1F)Nc1ccc(C2SCCS2)cc1 | 5.01% (inactive) |
| CCc1nnc(NC(=O)CSc2nc(C)c3c(c2C#N)CCCC3)s1 | 13.9% (inactive) |
| CCCCn1c(NC(=O)c2ccccc2Cl)c(C#N)c2nc3ccccc3nc21 | 19.9% (inactive) |
| COc1ccc(-c2nc(-c3ccccc3)c(-c3cc([N+](=O)[O-])ccc3C)[nH]2)cc1O | -4.82% (inactive) |
| Nc1ccc2nc(-c3cccc(-c4nc5ccc(N)cc5[nH]4)c3)[nH]c2c1 | 94.1% (active) |
| O=C1NN(c2ccc(Cl)c(Cl)c2)C(=O)/C1=C/c1cccc(OC(=O)c2cccs2)c1 | 8.75% (inactive) |
| Cc1ccc(N=Nc2c(N)n(-c3ccccc3)[nH]c2=O)cc1 | 33.1% (active) |
| Cc1ccc2sc(NNC(=O)c3cc(=O)c4ccccc4o3)nc2c1C | 68.1% (active) |
| COc1ccc(C(=O)c2oc3ccc(OC)cc3c2N)cc1 | 29.6% (active) |

| SMILES | inhibition |
| --- | --- |
| c1ccc2c(c1)OCCc1c-2[nH]c2ccccc12 | 21.9% (inactive) |
| O=C(N=Nc1c(O)[nH]c2ccccc12)c1cccs1 | 42.6% (active) |
| Nc1c(C(=O)Nc2cccc(C(=O)O)c2)sc2nc3c(cc12)CCCC3 | 30.8% (active) |
| CCN1CCc2c(sc(NC(=O)Nc3ccc(Cl)c(Cl)c3)c2C(N)=O)C1 | 14.2% (inactive) |
| Cc1ccc(S(=O)(=O)c2nnn3c2nc(N2CCOCC2)c2ccccc23)c(C)c1 | 21.9% (inactive) |
| COc1ccc(/C=N/NC(=O)c2cc3cc(OC)c(OC)cc3[nH]2)cc1 | 8.04% (inactive) |
| COc1cc(/C=C2/C(=O)c3cccc([N+](=O)[O-])c3C2=O)c(Br)cc1O | 16.7% (inactive) |
| COc1cc(/C=C/c2ccc3cccc(O)c3n2)c(Br)cc1O | 27.5% (active) |
| COc1ccc2c(c1)cc(C(=O)N/N=C/c1c(O)c(C(=O)O)cc3ccccc13)n2C | 30% (active) |
| Cn1c(=O)cc2c3c(c(N4CCCCC4)ccc31)C(=O)c1ccccc1-2 | 24.1% (inactive) |
| CN(C)S(=O)(=O)c1ccc(-c2csc(N/N=C/c3ccc(O)cc3)n2)cc1 | 25% (inactive) |
| Nc1c(N2CCCC2)cc(Cl)c2nonc12 | 18.8% (inactive) |
| COc1ccc(/C=N/Nc2snc(SC)c2C#N)cc1OC | 24.9% (inactive) |
| O=C(O)c1ccc(N/N=C/c2cn(Cc3ccccc3F)c3ccccc23)cc1 | 93.4% (active) |
| O=C(O)CCNc1ccc(NCCC(=O)O)c2c1C(=O)c1ccccc1C2=O | 16.7% (inactive) |
| Cc1ccc(O)c(N=CC2=C(O)c3ccccc3C2=O)c1 | 27.3% (active) |
| O=C(CNc1cccc2ccccc12)N/N=C/c1cccc(Oc2ccccc2)c1 | 31.1% (active) |
| O=C(O)c1ccccc1N/N=C/c1cc(Br)cc(Br)c1O | 43.7% (active) |
| CN(C)c1ccc(CNC(=O)CN(C)S(=O)(=O)c2cccc3cccnc23)cc1 | 32.8% (active) |
| CCn1c(CSc2n[nH]c(N)n2)nc2cc(C(=O)O)ccc21 | 33.5% (active) |
